These results are taken from PubChem BioAssay (NCI).

Each structure is given as a SMILES string. Compounds without any hit were thinned out: in the full panel of roughly 83,000, 20% have a hit.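 Values shown are percent growth following 48 h exposure of cells in 96-well plates to a single concentration of compound; below 10 was considered active.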 Active and inactive are the calls of the source.

The first experiment relates to NCI-H23 lung. Put plainly: NCI-60 one-dose screen, 48 h (100 = growth as untreated, 0 = no growth, -100 = all killed). To be noted: 10 µM unless noted.
As to `Cc1ccc(Cl)cc1NC(=O)c1cc2ccccc2cc1O`, the growth is -30.4% (active).
Still for that read-out and setting: the result for `COc1ccc(NC(=O)CSc2nc(C)c(C(C)=O)n2-c2ccc([N+](=O)[O-])cc2)cc1` reads 88.2% (inactive); that for `O=C(NC(Cc1nnc2n(Cc3ccccc3)c(=O)c3c4c(sc3n12)CCCC4)c1ccc(Cl)cc1)c1ccccc1` (stereo unspecified), 82.2% (inactive).
On the same count and under the same terms, with `COc1cc(C2CC(=O)Nc3c2c(C)nn3-c2nc3ccccc3[nH]2)c(OC)c(OC)c1OC` (stereo unspecified) the figure was 82.6% (inactive); with `Cn1c(-c2c(N)n(Cc3ccc(C(F)(F)F)cc3)c3nc(C#N)c(C#N)nc23)nc2ccccc21`, 1.21% (active).
In the case of `N#Cc1c(-c2ccccc2)cc(-c2ccc(Nc3nc(Nc4ccc(F)cc4)nc(Nc4ccc(F)cc4)n3)cc2)nc1N`, the growth was 72.9% (inactive).
Same read-out and setting: the result for `Cc1c(O)cc(-c2cnc(N/N=C\c3ccc(Cl)cc3)s2)c(O)c1C` reads 91.5% (inactive); that for `COc1ccc2c(c1)O/C(=C\c1cccc(OCC(=O)Nc3nc4ccccc4s3)c1)C2=O`, -1.91% (active); that for `Cn1c2c(c3ccc(Cl)c(Cl)c31)C(C#N)C1(CCNCC1)NC2=O` (stereo unspecified), 72.6% (inactive).
Still for that read-out and setting: with `COc1ccc(C2=NN(C(=O)c3cc(OC)c(OC)c(OC)c3)C(c3ccc(Cl)cc3)C2)cc1OC` (stereo unspecified) the figure was -7.6% (active).
The same measure, in the same setting: with `CCN(CC)CCN1CC(O)=C(c2nc(-c3ccc(Cl)cc3)cs2)C1=N` the figure was 65.2% (inactive); with `C=C(C)[C@@H]1CC=C2c3sc(-c4ccc(C)cc4)nc3C[C@@H](C)[C@]2(C)C1`, 112% (inactive).
In the case of `COC(=O)c1c2c(c[n+]([O-])c1C)C(=O)C=CC2=O`, the growth was 60.4% (inactive).
On the same count and under the same terms, with `COc1ccc(NC(=O)CSc2nnc(-c3cc(-c4ccccc4)nc4ccccc34)n2-c2ccccc2)cc1` the figure was 92.1% (inactive).
Turning to `COc1cc(C2CC(=O)Nc3c2c(C)nn3-c2nc3ccccc3[nH]2)cc2c1OCC(=O)N2` (stereo unspecified), the growth is 74.6% (inactive).
The same measure, in the same setting: the result for `Cc1cc(Cl)nc(NCc2cc(Nc3ccnc4cc(Cl)ccc34)ccc2F)n1` reads 41.5% (inactive); that for `COc1ccc2c(c1)[nH]c(=O)c1c3cccnc3cn21`, 36.6% (inactive).
On the same count and under the same terms, with `Cc1ccc(Cc2cnc(NC(=O)c3ccc4noc(-c5ccccc5)c4c3)s2)cc1` the figure was 94.4% (inactive); with `CC1=CN2C(=O)C3C4=C(CCCC4)SC3N=C2CN1c1c(C)cccc1C` (stereo unspecified), 91.1% (inactive).
`Cc1ccc2[nH]c(=O)c3c(c2c1)OC(N)=C(C#N)C31c2cc(Br)ccc2-c2ccc(Br)cc21`: the growth is 59.1% (inactive).
On the same count and under the same terms, the result for `CS(=O)(=O)c1ccc(Nc2nc(N[C@H]3CCCC[C@H]3N)nc3cc[nH]c(=O)c23)cc1` reads -5.38% (active).
The same measure, in the same setting: the result for `O=C(NCCCNc1cc(-c2cn(-c3ccccc3)nc2-c2cccc(O)c2)ccn1)c1cccc(O)c1` reads 67.3% (inactive).
The same measure, in the same setting: with `COc1ccc(C(=O)COc2ccc(/C=C3\Oc4ccccc4C3=O)cc2)cc1` the figure was 92.9% (inactive); with `Cc1ccc(C2SCC(=O)N2Cc2ccccc2)cc1` (stereo unspecified), 100% (inactive); with `Cc1cccc(Cc2cnc(NC(=O)/C=C/c3ccco3)s2)c1`, 28.2% (inactive).
As to `CN(C)CCNc1nc2ccccc2c2c1c1c(n2Cc2ccccc2)-c2ccccc2C1=O`, the growth is -74.8% (active).
On the same count and under the same terms, with `Cc1occc1-c1n[nH]c(=S)n1N1C(=O)CSC1=S` the figure was 102% (inactive); with `Cc1cccc(NC(=O)CSc2nc3ccccc3[nH]2)c1`, 94.6% (inactive).
Same read-out and setting: with `Cc1ccccc1NC(=O)N/C(N)=N/c1nc(C)c(C)s1` the figure was 42.7% (inactive); with `NNC(=O)c1nc(N)n(-c2ccc(S(N)(=O)=O)cc2)n1`, 97.2% (inactive); with `COc1cc(CCC[P+](c2ccccc2)(c2ccccc2)c2ccccc2)cc2c1OCO2`, 19.1% (inactive).
On to `O=C1/C(=C2/C=Nc3ccccc32)N(O)c2ccccc21`, for which the growth was 56.8% (inactive).
Same read-out and setting: with `COc1ccccc1N1C(=O)/C(=C/C2=Cc3ccccc3OC2)SC1=S` the figure was 97.6% (inactive).
The same measure, in the same setting: with `C=CCn1c(C)nc2cc(Nc3nc(Cl)nc4ccccc34)ccc21` the figure was 97.9% (inactive); with `COc1cc(/C=C/C(=O)c2c(C)nc3ccccc3c2C)ccc1OCCCN1CCN(C(=O)c2ccco2)CC1`, 58.1% (inactive).
Take `Cn1cc(-c2csc(-c3ccccc3)n2)c2cccnc21`: the growth was -54.3% [100 µM] (active).
Same read-out and setting: the result for `N=C(N)c1ccc(-c2ccc(-c3cncc4ccccc34)s2)s1` reads -53.2% (active); that for `CC(C)CC(NC(=O)CN(Cc1ccccc1)S(C)(=O)=O)C(=O)O` (stereo unspecified), 93.1% (inactive).

The test system of another experiment is NCI-H226 lung. Described as above. The following applies: 10 µM unless noted.
`Cc1ccc(Cl)cc1NC(=O)c1cc2ccccc2cc1O`: the growth was -35.6% (active).
Same read-out and setting: the result for `COc1ccc(NC(=O)CSc2nc(C)c(C(C)=O)n2-c2ccc([N+](=O)[O-])cc2)cc1` reads 89% (inactive).
Same read-out and setting: with `O=C(NC(Cc1nnc2n(Cc3ccccc3)c(=O)c3c4c(sc3n12)CCCC4)c1ccc(Cl)cc1)c1ccccc1` (stereo unspecified) the figure was 97.6% (inactive); with `COc1cc(C2CC(=O)Nc3c2c(C)nn3-c2nc3ccccc3[nH]2)c(OC)c(OC)c1OC` (stereo unspecified), 89.7% (inactive).
`Cn1c(-c2c(N)n(Cc3ccc(C(F)(F)F)cc3)c3nc(C#N)c(C#N)nc23)nc2ccccc21`: the growth is -1.51% (active).
In the case of `N#Cc1c(-c2ccccc2)cc(-c2ccc(Nc3nc(Nc4ccc(F)cc4)nc(Nc4ccc(F)cc4)n3)cc2)nc1N`, the growth is 101% (inactive).
Still for that read-out and setting: with `Cc1c(O)cc(-c2cnc(N/N=C\c3ccc(Cl)cc3)s2)c(O)c1C` the figure was 87.2% (inactive); with `COc1ccc2c(c1)O/C(=C\c1cccc(OCC(=O)Nc3nc4ccccc4s3)c1)C2=O`, 83.7% (inactive); with `Cn1c2c(c3ccc(Cl)c(Cl)c31)C(C#N)C1(CCNCC1)NC2=O` (stereo unspecified), 44.1% (inactive).
With `COc1ccc(C2=NN(C(=O)c3cc(OC)c(OC)c(OC)c3)C(c3ccc(Cl)cc3)C2)cc1OC` (stereo unspecified), the growth was 58.3% (inactive).
Regarding `CCN(CC)CCN1CC(O)=C(c2nc(-c3ccc(Cl)cc3)cs2)C1=N`, the growth is 99.2% (inactive).
The same measure, in the same setting: the result for `C=C(C)[C@@H]1CC=C2c3sc(-c4ccc(C)cc4)nc3C[C@@H](C)[C@]2(C)C1` reads 101% (inactive); that for `COC(=O)c1c2c(c[n+]([O-])c1C)C(=O)C=CC2=O`, 98.1% (inactive); that for `COc1ccc(NC(=O)CSc2nnc(-c3cc(-c4ccccc4)nc4ccccc34)n2-c2ccccc2)cc1`, 89.3% (inactive).
Same read-out and setting: with `COc1cc(C2CC(=O)Nc3c2c(C)nn3-c2nc3ccccc3[nH]2)cc2c1OCC(=O)N2` (stereo unspecified) the figure was 76.2% (inactive).
As to `Cc1cc(Cl)nc(NCc2cc(Nc3ccnc4cc(Cl)ccc34)ccc2F)n1`, the growth is 64.2% (inactive).
Still for that read-out and setting: with `COc1ccc2c(c1)[nH]c(=O)c1c3cccnc3cn21` the figure was 66.3% (inactive); with `Cc1ccc(Cc2cnc(NC(=O)c3ccc4noc(-c5ccccc5)c4c3)s2)cc1`, 88.3% (inactive).
Still for that read-out and setting: the result for `CC1=CN2C(=O)C3C4=C(CCCC4)SC3N=C2CN1c1c(C)cccc1C` (stereo unspecified) reads 71% (inactive).
Take `Cc1ccc2[nH]c(=O)c3c(c2c1)OC(N)=C(C#N)C31c2cc(Br)ccc2-c2ccc(Br)cc21`: the growth was 58.7% (inactive).
The same measure, in the same setting: with `CS(=O)(=O)c1ccc(Nc2nc(N[C@H]3CCCC[C@H]3N)nc3cc[nH]c(=O)c23)cc1` the figure was -4.65% (active).
Same read-out and setting: the result for `O=C(NCCCNc1cc(-c2cn(-c3ccccc3)nc2-c2cccc(O)c2)ccn1)c1cccc(O)c1` reads 86.6% (inactive).
The same measure, in the same setting: the result for `COc1ccc(C(=O)COc2ccc(/C=C3\Oc4ccccc4C3=O)cc2)cc1` reads 88% (inactive); that for `Cc1ccc(C2SCC(=O)N2Cc2ccccc2)cc1` (stereo unspecified), 96% (inactive); that for `Cc1cccc(Cc2cnc(NC(=O)/C=C/c3ccco3)s2)c1`, 50.3% (inactive).
Regarding `CN(C)CCNc1nc2ccccc2c2c1c1c(n2Cc2ccccc2)-c2ccccc2C1=O`, the growth was -57.1% (active).
Same read-out and setting: the result for `Cc1occc1-c1n[nH]c(=S)n1N1C(=O)CSC1=S` reads 98.7% (inactive); that for `Cc1cccc(NC(=O)CSc2nc3ccccc3[nH]2)c1`, 92% (inactive).
The same measure, in the same setting: the result for `Cc1ccccc1NC(=O)N/C(N)=N/c1nc(C)c(C)s1` reads 60% (inactive); that for `NNC(=O)c1nc(N)n(-c2ccc(S(N)(=O)=O)cc2)n1`, 98.7% (inactive); that for `COc1cc(CCC[P+](c2ccccc2)(c2ccccc2)c2ccccc2)cc2c1OCO2`, 55.5% (inactive).
Same read-out and setting: the result for `O=C1/C(=C2/C=Nc3ccccc32)N(O)c2ccccc21` reads 77% (inactive).
With `COc1ccccc1N1C(=O)/C(=C/C2=Cc3ccccc3OC2)SC1=S`, the growth was 103% (inactive).
The same measure, in the same setting: with `C=CCn1c(C)nc2cc(Nc3nc(Cl)nc4ccccc34)ccc21` the figure was 90.1% (inactive); with `COc1cc(/C=C/C(=O)c2c(C)nc3ccccc3c2C)ccc1OCCCN1CCN(C(=O)c2ccco2)CC1`, 63.2% (inactive).
As for `Cn1cc(-c2csc(-c3ccccc3)n2)c2cccnc21`, the growth was -11.7% [100 µM] (active).
The same measure, in the same setting: with `N=C(N)c1ccc(-c2ccc(-c3cncc4ccccc34)s2)s1` the figure was -50.6% (active).
Same read-out and setting: the result for `CC(C)CC(NC(=O)CN(Cc1ccccc1)S(C)(=O)=O)C(=O)O` (stereo unspecified) reads 104% (inactive).
